NadD block: NadD (S. aureus) enzyme inhibition | purified NadD enzyme, colorimetric absorbance read-out | inhibition, % at 20 µM | 360,000 tested, 0.78% active; in the data active means inhibition above about 26%
Granule exo inh: lytic granule exocytosis inhibition; TALL-104 LAMP-1 surface exposure, flow cytometry; cells stimulated with thapsigargin and PMA; inhibition, % at 10 µM; 360,000 tested, 0.66% active; AID 651702;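 active means inhibition above about 55%, limit read from the data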
PP1 counter: PP1-alpha (human) inhibition in PP5 counter-screen. P62136. purified PP1alpha, OMFP fluorescence. inhibition, % at 6.7 µM. 320,000 tested, 0.9% active;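 active means inhibition above the mean inhibition of all tested compounds plus 3 SD, computed separately for each screening campaign, cut at about 15% in these data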
Target sequence (P62136 whole entry, looked up): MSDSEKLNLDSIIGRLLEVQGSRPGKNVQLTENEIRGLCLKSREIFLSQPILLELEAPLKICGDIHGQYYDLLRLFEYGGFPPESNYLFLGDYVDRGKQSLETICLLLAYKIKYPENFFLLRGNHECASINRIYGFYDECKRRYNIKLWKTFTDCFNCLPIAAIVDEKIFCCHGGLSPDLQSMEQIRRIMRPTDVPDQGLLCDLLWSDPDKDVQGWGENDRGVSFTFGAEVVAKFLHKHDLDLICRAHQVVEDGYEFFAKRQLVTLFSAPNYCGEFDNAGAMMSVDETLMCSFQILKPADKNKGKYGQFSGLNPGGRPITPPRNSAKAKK
GRK2 inh: blocks RNA aptamer binding to human GRK2; inhibition of aptamer binding, % at 10 µM; P25098; 330,000 tested, 0.59% active; bead flow cytometry, FAM-aptamer displacement from GRK2; AID 488847;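 active means inhibition of aptamer binding above 40%, roughly 3 SD of noise, on plates passing a quality check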;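 further: median bead fluorescence of bound FAM aptamer so fluorescent compounds give negative values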
B2AR ag: agonists of human beta-2 adrenergic receptor inducing internalization | P07550 | Am2.2-beta2AR cells, FAP receptor internalization, flow cytometry | response, % (test concentration not listed) | 340,000 tested, 0.43% active;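 active means response above a set limit, near 3 SD of response in nonfluorescent compounds, cut at about 42% in these data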
Starred values were filed as active, the others as inactive. Shown are actives, neighbours in structure and some others; about 2.9% of the full set was active somewhere.

`COc1ccc(CCNC(=O)/C(C#N)=C2\N=C(NC(=O)c3ccco3)c3ccccc32)cc1` gave NadD block -3.3, Granule exo inh 83.5*, PP1 counter -2.9 and B2AR ag 31.7.
Cc1cc(C(=O)N/N=C/c2ccc(O)c(O)c2O)c(C)n1-c1ccccc1 was read as NadD block 33.0*, Granule exo inh -4.3 and B2AR ag 1.9.
Screening O=C(Cc1cccc(C(F)(F)F)c1)OCN1C(=O)c2ccccc2C1=O returned NadD block 1.2, Granule exo inh -20.5, PP1 counter 3.1, GRK2 inh 0.0 and B2AR ag 2.4.
CCC(=O)OCCNc1cc(Sc2nc3ccccc3s2)c2nonc2c1[N+](=O)[O-] was read as NadD block 5.5, Granule exo inh 102.6*, PP1 counter 2.0, GRK2 inh 1.0 and B2AR ag -203.0.
O=C(CCCn1nnnc1CN1CCOCC1)N1CCN(c2ccccc2F)CC1 was read as NadD block 0.8, Granule exo inh -6.2, PP1 counter 15.5*, GRK2 inh 3.0 and B2AR ag 0.1.
`O=C(NCc1ccccc1C(F)(F)F)c1cccc2c1C(=O)c1ccc(N3CCCCC3)cc1S2(=O)=O` gave NadD block 21.8, Granule exo inh 1.4, GRK2 inh 0.0 and B2AR ag 7.4.
For Cc1cc(CNC(=O)CC2C(=O)NCCN2Cc2ccccc2)nn1C (configuration not stated) the results were NadD block 0.7, Granule exo inh -1.7, PP1 counter -2.0, GRK2 inh 0.0 and B2AR ag -4.7.
`CCCC(=O)N/C(N)=N/c1nc(C)c2cc(C)ccc2n1` gave NadD block -7.7, Granule exo inh -4.6, PP1 counter 9.6, GRK2 inh 0.0 and B2AR ag -7.6.
For O=C1[C@@H](Oc2ccccc2)[C@@H](c2ccccc2)N1c1ccccc1 the results were NadD block -5.6, Granule exo inh 0.8, GRK2 inh 41.0* and B2AR ag -1.5.
`CCN1C(=O)[C@H]2[C@@H](c3ccc(-c4ccc(C(C)=O)cc4)c(OC)c3)N[C@@](Cc3ccccc3)(C(=O)OC)[C@H]2C1=O` gave NadD block 2.9, Granule exo inh -2.4, PP1 counter 3.0, GRK2 inh 0.0 and B2AR ag 5.9.
Screening Cc1nccn1CC(=O)N/N=C/c1cccc(O)c1 returned NadD block 1.0, Granule exo inh 0.9, PP1 counter -2.6, GRK2 inh 14.0 and B2AR ag -5.2.
For NC(=O)C1CCN(C(=O)Cc2ccsc2)CC1 the results were NadD block 14.5, Granule exo inh 12.2, PP1 counter 0.6, GRK2 inh 0.0 and B2AR ag 0.4.
Screening Cc1nnc(Sc2cc(NCCO)c([N+](=O)[O-])c3nonc23)s1 returned NadD block -2.9, Granule exo inh 0.3 and B2AR ag -13.3.
Screening Clc1cccc(Cc2c(-c3cccc(Cl)c3)nc3ccc(Br)cn23)c1 returned NadD block 16.4 and Granule exo inh 1.9.
Screening O=C(/C=C/c1cn(CC(O)CN2CCCCC2)c2ccccc12)c1ccccc1 (configuration not stated) returned NadD block 7.2, Granule exo inh 9.4 and B2AR ag 20.9.
CCOC(=O)C1=C(Cc2ccc(F)cc2)C(=O)c2ccccc2C1=O was read as NadD block 2.6, Granule exo inh 100.1*, PP1 counter 1.3, GRK2 inh 0.0 and B2AR ag -167.7.
`COc1ccc2c(c1)/C(=C\c1cccc(/C=C3/C(=O)Nc4ccc(OC)cc43)n1)C(=O)N2` gave NadD block -4.1, Granule exo inh 16.5 and B2AR ag 92.9*.
`CCOC(=O)c1c(SCCN2CCCCC2)n(-c2ccccc2)c(=S)n(-c2ccccc2)c1=O` gave NadD block -0.6, Granule exo inh 68.9* and B2AR ag 29.8.
`COc1ccc(-c2nc(=S)[nH][nH]2)cc1` gave NadD block 0.6, Granule exo inh 56.0*, PP1 counter -1.9, GRK2 inh 0.0 and B2AR ag -6.7.
`CC(=O)Nc1ccc(-c2csc(NC(=O)C3CC(=O)N(c4ccc5c(c4)OCCO5)C3)n2)cc1` (configuration not stated) gave NadD block 13.4, Granule exo inh 0.8, PP1 counter 16.4*, GRK2 inh 3.0 and B2AR ag 1.6.

Screening data (PubChem BioAssay)
